For orientation: inhibition means the drop in the measured response relative to a control, in per cent.

Each structure is given as a SMILES string. Among all 4,700 compounds or so, about 760 (16%) were called active. A selection follows. A number with no mark means an inactive call.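 Rule for the calls: active = inhibition above a cutoff derived from the DMSO control wells (cut at about 28% in these data); inactive = the rest.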

Chain of Microphthalmia-associated transcription factor (Homo sapiens) (O75030 whole entry, looked up): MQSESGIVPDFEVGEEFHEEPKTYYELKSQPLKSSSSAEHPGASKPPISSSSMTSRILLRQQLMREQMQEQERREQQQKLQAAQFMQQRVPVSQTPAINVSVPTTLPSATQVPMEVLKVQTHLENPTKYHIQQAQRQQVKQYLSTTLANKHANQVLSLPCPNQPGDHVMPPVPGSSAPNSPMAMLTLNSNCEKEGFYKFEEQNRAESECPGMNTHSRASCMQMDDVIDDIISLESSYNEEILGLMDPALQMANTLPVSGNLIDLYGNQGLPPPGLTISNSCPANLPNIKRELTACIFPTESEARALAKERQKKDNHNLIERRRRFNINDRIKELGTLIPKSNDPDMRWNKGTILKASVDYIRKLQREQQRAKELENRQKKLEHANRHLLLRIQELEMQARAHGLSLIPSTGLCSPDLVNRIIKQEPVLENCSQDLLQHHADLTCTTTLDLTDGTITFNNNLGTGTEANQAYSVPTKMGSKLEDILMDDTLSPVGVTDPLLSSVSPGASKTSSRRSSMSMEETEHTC

This assay concerns the target Microphthalmia-associated transcription factor (Homo sapiens) (UniProt O75030). In words: MITF inhibitors, retest of hits, confirmation, biochemical, AlphaScreen, triplicate (AID 1259372). As to conditions: AlphaScreen MITF homodimerization, biotin/His-MITF beads; at 2.6 µM; hits give high values. (In general: In Alpha technology, singlet oxygen from a donor bead excites a nearby acceptor bead.)
Take `O=C(C1CCN(Cc2nc3ccccc3[nH]2)CC1)N1CCN(c2ccccn2)CC1`: the inhibition was 0.24%. The result for `COc1cc(Nc2ncnc3c2nc(N2CCOCC2)n3C(C)C)cc(OC)c1OC` reads -3.35%.

With `Cc1ccc(NC(=O)CNCCCSc2ccccc2)cc1C`, the inhibition is 14.7%.

For `CN(CCc1ccccn1)Cc1cccnc1`, the inhibition is 8.93%. The result for `Cc1n[nH]c(=O)nc1N/N=C/c1cccs1` reads 35.1% (active). The result for `C=CCn1c(SCC(=O)Nc2nc3ccccc3s2)nc(O)cc1=O` reads -1.3%. The result for `COc1ccc(CN2CCN(Cc3ccccc3OC)CC2)cc1Br` reads 5.52%; that for `COc1cccc(/C=C(\C#N)c2nc3ccccc3[nH]2)c1OCc1ccc(Cl)cc1Cl`, 0.99%. As to `N#C/C(=C/c1ccc(-c2ccc3c(c2)C(=O)NC3=O)o1)C(=O)O`, the inhibition is 6.58%. With `Cc1nnc(N2CCC(Cc3ccccc3)CC2)c2ccccc12` the figure was 2.32%. With `COc1cccc(CN2CCN(C/C=C/c3ccccc3)CC2)c1OC` the figure was 2.33%.

Turning to `N#Cc1ccc(/C=N/NC(=O)c2cc([N+](=O)[O-])cc([N+](=O)[O-])c2)cc1`, the inhibition is 3.87%. Turning to `CC1CCN(S(=O)(=O)c2ccc(Cl)c(C(=O)Nc3ccccc3[N+](=O)[O-])c2)CC1`, the inhibition is 16.1%.

In the case of `CC(=O)c1ccc(NC(=O)C(C)NCc2ccc(C)cc2)cc1` (stereo unspecified), the inhibition was 3.11%. For `CCOc1ccc(CN2CCN(C(=O)c3cccc(Cl)c3)CC2)cc1`, the inhibition was -0.91%. With `c1cc2c(cc1CNc1nc(Nc3ccc(N4CCOCC4)cc3)c3ncn(C4CCCCC4)c3n1)OCO2`, the inhibition is 71.3% (active). Turning to `NC(=O)COC(=O)/C=C/c1ccc(I)o1`, the inhibition is 57.8% (active). In the case of `CCN(CC)CC(=O)Nc1c2c(nc3ccccc13)N(c1cccc(C)c1)CC2`, the inhibition was -3.54%. With `CCCCCCOC(=O)c1cc(C(=O)OCCCCCC)c(C)nc1C` the figure was -4.67%. On to `COc1ccccc1CN1CC(C)OC(C)C1` (stereo unspecified), for which the inhibition was -2.69%. The result for `COc1ccc(COCC(O)CNCC(C)(C)CN(C)C)cc1OC` (stereo unspecified) reads 3.01%; that for `COc1cc(CN2CCN(Cc3ccc(C)cc3)CC2)c([N+](=O)[O-])cc1OC`, 6.72%; that for `O=C(Nc1ccc(-c2ccncc2)c(C(F)(F)F)c1)C1COc2ccccc2O1` (stereo unspecified), 42.5% (active). As for `CCN(CC)C(=O)C1CCCN(Cc2cccc(Cl)c2)C1` (stereo unspecified), the inhibition is -2.94%.

In the case of `COc1ccc(CN2CCN(Cc3ccccc3C)CC2)c(OC)c1OC`, the inhibition is -1.26%. The result for `O=[N+]([O-])c1ccc(OCc2nnc(SCCN3CCOCC3)n2-c2ccccc2)cc1` reads 2.94%. Consider `CN(C)CC(C)(C)CNCc1nnc(-c2ccccc2)o1`, for which the inhibition is -4.13%. With `COC(=O)C1(C)NC(c2ccc(C)cc2)C2C(=O)N(c3ccc(F)cc3)C(=O)C21` (stereo unspecified) the figure was 11.8%.

For `CC1CCCC(N2CCN(Cc3ccccc3Cl)CC2)C1` (stereo unspecified), the inhibition is -6.77%. With `O=C(c1cccc(Cl)c1)N1CCN(Cc2cccnc2)CC1`, the inhibition is 16.8%. The result for `COc1cc(CN2CCN(Cc3ccccc3Br)CC2)cc(OC)c1` reads 9.11%; that for `Cc1cccc(OCCN2CCNCC2)c1C`, -3.54%. The result for `Cc1ccc(C(C)C)c(OCC#CCN2CCNCC2)c1` reads 7.61%; that for `COc1ccc2c(c1)CC(C(=O)Nc1ccc(-c3cn[nH]c3)cc1OCC(N)=O)CO2` (stereo unspecified), 40.3% (active). With `COc1ccc(NC(=O)c2cc3n(n2)C(C(F)(F)F)CC(c2ccc(OC)c(OC)c2)N3)cc1OC` (stereo unspecified) the figure was -8.79%. `CCN1CCN(CCOc2ccc(-c3ccccc3)cc2)CC1`: the inhibition was 9.66%.

As for `O=[N+]([O-])c1ccccc1CN1CCN(Cc2cccnc2)CC1`, the inhibition was 14.6%. The result for `Cc1ccc(C(C)C)c(OCCN2CCNCC2)c1` reads -8.7%; that for `COCc1nc2ccccc2n1CCc1noc(-c2ccco2)n1`, 6.8%; that for `CCN(C(=O)Cc1nc(N)n[nH]1)C1(C(=O)Nc2ccc(C)cc2)CCCCC1`, 81.1% (active). In the case of `Cn1c(=NC(=O)COc2ccccc2)sc2cc(S(C)(=O)=O)ccc21`, the inhibition is 4.53%.

On to `COc1ccc(Cn2nnc(C(=O)Nc3cccc(Cl)c3)c2N)cc1`, for which the inhibition was 8.84%. With `O=C(Nc1ccc2c(c1)OCO2)C(c1ccccc1)N(Cc1ccccc1)Cc1ccccc1` (stereo unspecified) the figure was -3.96%; with `CCCS(=O)(=O)N1CCN(Cc2ccc(OC)c(OCc3ccccc3)c2)CC1`, -0.41%. With `Cn1c(=O)oc2cc(S(=O)(=O)N3CCC(C(=O)NC(C)(C)C)CC3)ccc21` the figure was -16.9%; with `CC1CCCCC1NC(=O)CSc1nnc(-c2ccncc2)n1CCCN(C)C` (stereo unspecified), 8.82%; with `O=C(c1cccs1)N1CCC(N2CCN(Cc3ccccc3)CC2)CC1`, 1.58%. In the case of `C=CCNCCOCCOc1cc(C)ccc1C(C)(C)C`, the inhibition was 7.1%.

In the case of `COc1ccc(OCCn2ccnc2C)cc1`, the inhibition was -1.1%. For `COc1cc(CN2CCN(Cc3cc(OC)c(OC)cc3OC)CC2)cc(OC)c1`, the inhibition is 7.67%. On to `N#Cc1nc(COc2cccc(Cl)c2)oc1NCCCn1ccnc1`, for which the inhibition is 43.8% (active).

On to `COC(=O)CSc1nc(C2CC2)nc2ccccc12`, for which the inhibition is 5.56%. The result for `COc1ccc(C(=O)COC(=O)CNS(=O)(=O)/C=C/c2ccc(C)cc2)cc1OC` reads 7.42%; that for `COC(=O)C(C)CN1CCN(Cc2ccc3c(c2)OCO3)CC1` (stereo unspecified), 1.84%; that for `CCSc1ccccc1C(=O)N1CCN(c2ccc(-c3ccccn3)nn2)CC1`, 111% (active). The result for `Fc1cccc(Cl)c1Cn1nnc(-c2ccncc2)n1` reads 13.6%. With `COc1cc(CN2CCN(Cc3ccccc3Cl)CC2)cc(OC)c1OC` the figure was 9.37%. In the case of `O=C(O)CCCCC1SCC2NC(=O)NC21O` (stereo unspecified), the inhibition was 116% (active).

For the compound `CCc1ccc(OCCCCn2ccnc2)cc1`, the inhibition is -7.12%. The result for `CCC(C)NCCOCCOc1cc(C)cc(C)c1C` (stereo unspecified) reads -6.95%; that for `CS(=O)(=O)N1CCN(Cc2cccc(Cl)c2)CC1`, -2.19%. With `O=C(CN1CCN(CC(=O)c2ccco2)CC1)Nc1ccc(Cl)c(Cl)c1` the figure was 10.7%. With `CCN(CC(=O)NCc1ccc(Cl)cc1)Cn1nnc2ccccc21` the figure was 0.75%; with `c1ccc(-n2cc(CN3CCOCC3)c(-c3ccc4c(c3)OCCO4)n2)cc1`, 13.2%; with `CC(C)(C)NCC(=O)Nc1c2c(nc3ccccc13)N(Cc1ccccc1)CC2`, 18.3%. Take `CC(C)CO/N=C1\C[C@@H](O)[C@@H](O)[C@@H]2[C@@H]3C(=O)N([C@@H](C)c4ccccc4)C(=O)[C@@H]3CC[C@@H]12`: the inhibition is 3.51%.

Consider `Cc1ccc(C)n1C(Cc1ccccc1)C(=O)O` (stereo unspecified), for which the inhibition was 17%.

Take `O=S(=O)(c1ccc(F)cc1)N1CCN(Cc2ccccc2C(F)(F)F)CC1`: the inhibition is 3.94%. Consider `Cc1cccnc1NC(=O)CSc1nnc(COc2ccc(C(C)C)cc2)n1C`, for which the inhibition is 5.99%.

Take `CSc1ccc(CN2CCN(Cc3cccc(Oc4ccccc4)c3)CC2)cc1`: the inhibition was 6.75%.

Turning to `O=C(c1ccc2c(c1)C(=O)N(Cc1cccnc1)C2=O)c1ccc2c(c1)C(=O)N(Cc1cccnc1)C2=O`, the inhibition is 51.2% (active).

Regarding `COc1ccc(C(CNCc2cc(=O)oc3cc4c(cc23)CCC4)N2CCOCC2)cc1` (stereo unspecified), the inhibition was 10.3%. The result for `CN(C)c1cccc(Nc2ccc(-c3cccc(C=O)c3)cn2)c1` reads 65.7% (active). Turning to `CC(c1ccccn1)N(CCN(C)C)C(=S)Nc1ccccc1F` (stereo unspecified), the inhibition is 19.9%. With `N#Cc1ccc(OCC(=O)Nc2nc(-c3ccccn3)cs2)cc1` the figure was 22.3%.

As for `Clc1cccc(CN2CCN(C3CCCC3)CC2)c1`, the inhibition was 12.9%. On to `CCOc1cc(CN2CCN(Cc3ccccn3)CC2)ccc1OC`, for which the inhibition is 13.2%. With `CCN1CCN(CC(=O)N/N=C/c2cccc(Cl)c2)CC1` the figure was 2.25%; with `CCc1ccc(NC(=O)CS(=O)CC(=O)NCCCc2ccccc2)cc1` (stereo unspecified), 44.5% (active).

Regarding `Cn1c(-c2ccc(F)cc2)cnc1NCc1cccnc1`, the inhibition was -19.5%. On to `CCCCCOc1ccc(OC(=O)c2ccc(-c3ccc(CCC)cn3)cc2)cc1`, for which the inhibition is 4.5%. With `CCCS(=O)(=O)N1CCN(Cc2ccccc2Br)CC1` the figure was 7.16%; with `Fc1cccc(CN2CCN(C3CCC(c4ccccc4)CC3)CC2)c1` (stereo unspecified), 11.2%. With `CCN(CCN(C)C)Cc1c(Cl)cccc1Cl`, the inhibition was -9.82%. The result for `O=[N+]([O-])c1ccccc1CN1CCN(Cc2ccccc2C(F)(F)F)CC1` reads 3.85%; that for `O=C(Cc1cccs1)N/N=C\C=C\c1ccco1`, 79.7% (active). With `Cc1nc(NC2CC2)cc(-c2ccc(F)cc2)n1`, the inhibition was 12%. With `Cc1ccc(C)c(OCCN2CCOCC2)c1C` the figure was 15.2%. With `CC(=O)N1CCN(CC(=O)Nc2ccc(C)c(F)c2)CC1` the figure was -10.5%; with `NS(=O)(=O)c1cccc(NC(=O)COc2ncnc3sc(-c4ccccc4)cc23)c1`, 13.3%; with `CCCS(=O)(=O)N1CCN(C(C)C)CC1`, 10.5%.

In the case of `CCC(C)c1ccccc1NC(=O)CN(C)CC(=O)Nc1ccccc1SC` (stereo unspecified), the inhibition is -6.92%. The result for `OCCOCCN1CCN(Cc2ccc(Cl)cc2)CC1` reads 1.57%; that for `O=C(CNCc1cccnc1)Nc1ccc(C(=O)N2CCCCC2)cc1`, 7.91%. `COc1cc(CN2CCN(Cc3cccnc3)CC2)cc(OC)c1OC`: the inhibition is 6.15%.

As to `CCN1CCN(CCCOc2ccc(C(C)=O)cc2OC)CC1`, the inhibition was 1.36%. As to `CC(=O)c1cccc(N2C(=O)c3cccnc3C2=O)c1`, the inhibition was 0.46%. The result for `c1cc2c(cc1CN1CCN(C3CCCCC3)CC1)OCO2` reads -2.28%; that for `Cc1nc(NC(=O)c2cc(Br)ccc2Cl)sc1C`, 11%; that for `COc1ccc(-c2nc(Nc3cc(OC)c(OC)c(OC)c3)c3[nH]cnc3n2)cc1`, 14%. With `CN1CCC(N2CCN(c3ccccc3Cl)CC2)CC1`, the inhibition was 10.4%.
